# Rows were chosen to be rich in hits. Some 5.9% of all compounds tested hit in one or more screens of this group.
# ABHD5 PLIN5 PPI: ABHD5-PLIN5 protein interaction inhibition | Q00G26+Q8WTS1 | Split G. princeps luciferase complementation, luminescence, 4 h | inhibition, % at 4 µM | hit rate 0.78% among 360,000 | AID 602281;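 active means inhibition above the mean inhibition across every tested compound plus 3 SD, cut at about 22% in these data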;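 further: 0% = DMSO only wells and the 100% control is not disclosed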
# LANA-H2A inh: blocks KSHV LANA binding to histone H2A/H2B | cell-free LANA-H2A/H2B peptide, fluorescence polarization | inhibition, % (no concentration beside the values) | hit rate 0.6% among 320,000 | AID 2629; in the data active means inhibition mostly above about 10%, no sharp cut-off; inactive means mostly below about 6.7%
# ALR inh: inhibitors of human sulfhydryl oxidase ALR; P55789; purified ALR, DTT oxidation, H2O2 HRP-luminol luminescence; inhibition, % (no concentration beside the values); hit rate 3.8% among 290,000; AID 485317;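 active means mean replicate inhibition above about 79%, with every replicate also reaching it, limit read from the data; inconclusive means only one of the two criteria met; inactive means mean below limit and not every replicate reaching it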
# Rtt109 HAT inh: blocks Candida albicans Rtt109/Vps75 acetyltransferase activity | hit rate 0.16% among 330,000 | AID 540336 | Q5AAJ8 | purified Rtt109/Vps75, ThioGlo CoA-SH fluorescence, 4 h | inhibition, % at 34.9 µM;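 active means inhibition of at least 50% in every replicate; inconclusive means best replicate reaches 50% inhibition but some replicates fall short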
# Target sequence (Q5AAJ8 whole entry, looked up): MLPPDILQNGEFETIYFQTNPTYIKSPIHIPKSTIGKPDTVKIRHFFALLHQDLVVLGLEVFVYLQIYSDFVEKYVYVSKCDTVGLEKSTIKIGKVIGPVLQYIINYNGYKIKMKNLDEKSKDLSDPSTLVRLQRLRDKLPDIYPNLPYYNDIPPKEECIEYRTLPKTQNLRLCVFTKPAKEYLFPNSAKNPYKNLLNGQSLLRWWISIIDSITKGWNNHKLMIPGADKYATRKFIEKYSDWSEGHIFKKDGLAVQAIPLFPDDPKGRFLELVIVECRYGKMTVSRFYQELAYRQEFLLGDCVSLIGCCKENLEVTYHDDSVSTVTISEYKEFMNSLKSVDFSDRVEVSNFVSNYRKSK
# PRMT1 FP inh: inhibitors of human PRMT1. Q99873. recombinant PRMT1, activity-based probe fluorescence polarization. inhibition, % at 2.79 µM. hit rate 1.3% among 370,000;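 active means inhibition above about 21% made by adding two undisclosed values, limit read from the data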
# Target sequence (Q99873 whole entry, looked up): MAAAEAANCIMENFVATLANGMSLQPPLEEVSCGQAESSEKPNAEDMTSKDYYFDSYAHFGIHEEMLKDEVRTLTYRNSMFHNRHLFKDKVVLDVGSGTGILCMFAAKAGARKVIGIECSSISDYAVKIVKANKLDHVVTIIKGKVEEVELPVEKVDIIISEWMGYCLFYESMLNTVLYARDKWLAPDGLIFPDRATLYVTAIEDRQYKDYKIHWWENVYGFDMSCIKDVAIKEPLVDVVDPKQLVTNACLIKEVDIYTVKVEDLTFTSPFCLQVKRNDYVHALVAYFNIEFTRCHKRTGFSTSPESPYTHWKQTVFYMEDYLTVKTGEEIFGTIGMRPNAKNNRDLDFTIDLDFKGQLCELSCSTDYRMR
# rCAG RNA binder: r(CAG) repeat RNA binding; inhibition, % at 3 µM; hit rate 1.3% among 370,000; TO-PRO-1 dye displacement fluorescence;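 active means inhibition above the plate cutoff, the mean of all test compounds on that plate plus 3 SD, cut at about 35% in these data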;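 further: 0% = DMSO alone and 100% = 100 µM mitoxantrone as full dye displacement; higher means more dye released from RNA so lower well fluorescence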
# ABHD5-PLIN5 conf: confirmation of human ABHD5-PLIN5 interaction inhibitors; AID 651612; biochemical ABHD5-PLIN5 interaction, luminescence; inhibition, % at 4 µM; shares compounds with ABHD5 PLIN5 PPI; hit rate 67% among 2,200; in the data active means inhibition above about 23%;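 further: 0% = DMSO vehicle wells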
# HNF4 split-luc: HNF4 split-luciferase signal hit, counter-screen; shares compounds with ABHD5 PLIN5 PPI; HNF4 dimerization, luminescence, biochemical; inhibition, % at 4 µM; hit rate 77% among 2,200; AID 651674;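 active means mean inhibition across replicate wells exceeding the computed hit threshold, cut at about 13% in these data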;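 further: light from luciferase halves that rejoin when HNF4 fusion proteins dimerize; 0% = DMSO only wells and the 100% control is not given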
# rCAG binder conf: r(CAG) RNA repeat binding, confirmation | AID 652065 | shares compounds with rCAG RNA binder | hit rate 70% among 4,300 | TO-PRO-1 dye displacement fluorescence | inhibition, % at 3 µM;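 active means inhibition above a per-plate cutoff, the mean inhibition of sample wells plus 3 SD, cut at about 35% in these data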;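 further: loss of TO-PRO-1 fluorescence as compound displaces dye from 1x1 AA loop RNA; 0% = DMSO only wells and 100% = 100 µM mitoxantrone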
# DNA CAG counter: counter-screen for rCAG RNA binders: DNA CAG dye complex inhibitors | hit rate 94% among 4,300 | d(CAG) DNA oligo TO-PRO-1 dye displacement, fluorescence | inhibition, % at 3 µM | shares compounds with rCAG RNA binder | AID 652068;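 active means inhibition above its plate's cutoff, the mean test-well inhibition plus 3 SD, cut at about 4.8% in these data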;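 further: 0% = DNA dye mix with DMSO and 100% = 100 µM mitoxantrone; hits displace the dye from DNA and so lower well fluorescence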
# DNA CAG DR: counter-screen for rCAG binders: inhibitors of DNA CAG TO-PRO-1 complex | hit rate 20% among 250 | DNA CAG/GTC duplex TO-PRO-1 dye displacement fluorescence | IC50, µM | shares compounds with rCAG RNA binder | AID 686960; in the data active means IC50 below about 10 µM
# PRMT1 inh conf: confirmation of human PRMT1 inhibitors. shares compounds with PRMT1 FP inh. recombinant His-PRMT1, activity-based probe fluorescence polarization. inhibition, % at 2.79 µM. hit rate 42% among 3,300;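 active means mean inhibition across replicates above the hit cutoff derived for the earlier primary screen, cut at about 22% in these data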
# Starred values were filed as active, the others as inactive; ? = inconclusive; nt = no result shown; + = active, no number.
SMILES,ABHD5 PLIN5 PPI,LANA-H2A inh,ALR inh,Rtt109 HAT inh,PRMT1 FP inh,rCAG RNA binder,ABHD5-PLIN5 conf,HNF4 split-luc,rCAG binder conf,DNA CAG counter,others
COc1ccc(NC(=O)c2cc3ccccc3cc2O)cc1,48.3*,-3.2,2.5,-1.4,5.1,45.7*,53.3*,21.9*,39.4*,15.9*,
CCN(CC)c1nc2ccccc2[nH]c1=O,5.8,0.9,nt,nt,-0.7,2.7,nt,nt,nt,nt,
O=C(COCc1ccccc1)NC1CCCCN(Cc2cccc(Cl)c2)C1=O (stereo not drawn),nt,nt,nt,nt,0.7,-2.9,nt,nt,nt,nt,
COc1ccc2c(c1)C[C@@H](CON1C(C)(C)CCCC1(C)C)N2S(=O)(=O)c1ccc(C)cc1,nt,nt,nt,nt,-3.1,nt,nt,nt,nt,nt,
COC(=O)[C@H](C(C)C)N(CCc1cn(Cc2ccc(C)cc2)nn1)S(=O)(=O)c1ccccc1Br,nt,nt,nt,nt,-4.1,4.0,nt,nt,nt,nt,
CC(C)CCNC(=O)[C@@H](Cc1ccccc1)NC(=O)[C@H]1O[C@@H](n2ccc(=O)[nH]c2=O)[C@H](O)[C@@H]1O,nt,nt,nt,nt,-0.4,1.3,nt,nt,nt,nt,
Cc1ccc(-c2csc(Nc3ccc(S(N)(=O)=O)cc3)n2)o1,32.0*,-2.1,11.4,-0.1,71.5*,19.9,64.9*,99.8*,nt,nt,PRMT1 inh conf=39.7*
Cc1sc2nc(COC(=O)CNC(=O)c3ccc(F)cc3Cl)[nH]c(=O)c2c1C,nt,nt,nt,nt,-1.9,3.3,nt,nt,nt,nt,
CCOC(=O)c1c(NC(=O)/C=C/C(=O)O)sc(C)c1-c1ccc(C(C)(C)C)cc1,34.7*,-6.4,96.6*,6.2,10.6,80.2*,71.3*,27.2*,73.2*,34.5*,DNA CAG DR=7.62*
Cc1cccc(CN2CCN([C@@H]3CS(=O)(=O)N[C@H]3COCc3ccccc3)CC2)c1,1.4,nt,nt,nt,-2.3,-0.2,nt,nt,nt,nt,
C=C1C(=O)C23C(O)C1CCC2C12CCCC(C)(COC(C)=O)C1C(O)C3(O)OC2 (stereo not drawn),90.5*,nt,nt,1.0,30.9*,2.8,92.5*,112.6*,nt,nt,PRMT1 inh conf=32.5*
Cc1ccc(NC(=O)CC2S/C(=N/N=C/c3c[nH]c4ccccc34)NC2=O)cc1 (stereo not drawn),25.8*,1.6,-8.6,15.8,1.5,47.4*,16.4,14.0*,64.2*,23.4*,
O=C(O)[C@H](Cc1ccccc1)N1C(=O)c2c(Cl)c(Cl)c(Cl)c(Cl)c2C1=O,71.0*,4.2,?,11.1,2.1,49.8*,-7.3,4.1,63.3*,27.8*,
CN(C)S(=O)(=O)c1cccc(C(=O)N/N=C\c2ccccc2[N+](=O)[O-])c1,nt,nt,nt,nt,3.6,4.1,nt,nt,nt,nt,
O=CNc1cc(-c2ccoc2)cn2c(-c3ccc(F)cc3)cnc12,12.8,nt,nt,nt,18.8,25.4,nt,nt,nt,nt,
CNc1ccc(Br)cc(C(=O)/C=C/c2cccc(OC)c2)c1=O,30.4*,-2.4,8.2,-17.7,27.2*,36.0*,65.2*,49.5*,37.1*,16.0*,
CCCCCCCCOC(=O)c1cc([N+](=O)[O-])c(Sc2ncnc3nc[nH]c23)c([N+](=O)[O-])c1,28.1*,nt,nt,4.9,0.5,37.5*,99.0*,89.9*,40.2*,18.9*,
COc1ccc(C(=O)OCC(=O)NC2CC2)cc1,-1.2,nt,nt,nt,4.7,2.2,nt,nt,nt,nt,
Cc1ccc(-n2c(SCC(=O)C(C)(C)C)nnc2-c2cccc(C)c2)cc1,nt,nt,nt,nt,0.8,-0.9,nt,nt,nt,nt,
Cc1ccc(NC(=O)c2cc(N3C(=O)C=CC3=O)ccc2N2CCOCC2)cc1,29.4*,nt,nt,+,90.7*,5.8,51.0*,98.2*,nt,nt,PRMT1 inh conf=89.0*
CCS(=O)(=O)c1ncc(Cl)c(C(=O)Nc2ccc(S(=O)(=O)N3CCC(C)CC3)cc2)n1,73.3*,3.6,66.0,-5.9,31.2*,13.1,98.8*,103.4*,nt,nt,PRMT1 inh conf=14.0
CNC(=O)c1nnsc1S(=O)c1ccc(Cl)cc1 (stereo not drawn),66.7*,nt,nt,?,77.2*,-2.0,85.0*,103.9*,nt,nt,PRMT1 inh conf=76.5*
O=C(NCCc1c[nH]c2ccccc12)c1ccc(Sc2ccccc2Cl)c([N+](=O)[O-])c1,nt,nt,nt,nt,-3.1,13.0,nt,nt,nt,nt,
CCOC(=O)c1ccc(N=NN(C)C)cc1,-2.9,2.7,-9.8,-1.0,-3.2,-2.4,nt,nt,nt,nt,
COc1ccc(S(=O)(=O)CC(=O)c2cc3cc(Br)ccc3oc2=O)cc1,33.1*,-56.3,18.9,-2.2,10.9,50.9*,69.8*,53.4*,48.2*,23.1*,
SMILES,ABHD5 PLIN5 PPI,LANA-H2A inh,ALR inh,Rtt109 HAT inh,PRMT1 FP inh,rCAG RNA binder,ABHD5-PLIN5 conf,HNF4 split-luc,rCAG binder conf,DNA CAG counter,others
C=CCn1c(SCC(C)=O)nc2scc(-c3ccco3)c2c1=O,33.6*,-0.9,-49.3,-5.4,49.4*,21.4,53.7*,85.3*,nt,nt,PRMT1 inh conf=22.3*
CC(C)(C)NC(=O)C1c2ccccc2OCC(=O)N1Cc1ccco1 (stereo not drawn),2.3,nt,nt,nt,2.5,1.5,nt,nt,nt,nt,
COC(=O)c1cc(C)oc1C,nt,nt,nt,nt,0.5,1.9,nt,nt,nt,nt,
O=C(O)CCC(=O)Nc1sc2c(c1C(=O)Nc1ccccc1)CCCCC2,23.7*,-2.8,3.7,9.0,37.5*,15.4,8.9,-14.8,nt,nt,PRMT1 inh conf=5.2
CCOc1ccc(C(=O)CC(Sc2ccc(C)cc2)C(=O)O)cc1 (stereo not drawn),59.6*,2.9,95.5*,15.8,28.8*,5.0,17.2,68.8*,nt,nt,PRMT1 inh conf=54.0*
COc1ccc(NC(=O)c2ccco2)cc1NC(=O)c1ccc(C)cc1,-5.1,3.1,-6.9,-6.6,0.5,0.7,nt,nt,nt,nt,
CC(=O)N1CCN(c2ccccc2NC(=O)c2ccco2)CC1,-1.5,-3.0,-0.8,15.5,-1.1,-2.9,nt,nt,nt,nt,
COC1=CC(=O)C=C(OC)C1=O,78.7*,nt,nt,?,56.2*,2.3,87.9*,105.0*,nt,nt,PRMT1 inh conf=54.4*

# Screens from PubChem BioAssay.
